# In the supplement of paper PMC4466140:
# B1: unnamed (peptide)
# chain: VNFRRIPTGPDSPPT
# Target: AgAbp1
# Assay: SPOT peptide array binding signal intensity (averaged, normalized) (arbitrary units (background-subtracted, floor 0; scale differs between SH3 domains)); higher = stronger binding of the SH3 domain to the peptide
# Outline: (§1)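 Cellulose membranes carried synthetic 15-mer peptides with cysteines swapped for serines. These were incubated overnight at 4°C with 10 μg/ml of GST-fused SH3 domains from four yeast species in TBS-based blocking buffer. Binding signal, detected with anti-GST antibody and quantified in Genespotter, is the normalized, background-subtracted spot intensity averaged over replicates, in arbitrary units specific to each domain.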
row,Binder,SPOT peptide array binding signal intensity
1,B1,≤ 0

# Target: AgBbc1
# Assay: as above
# Outline: as §1
row,Binder,SPOT peptide array binding signal intensity
1,B1,2.5

# Target: AgBem1-D1
# Assay: as above
# Outline: as §1
row,Binder,SPOT peptide array binding signal intensity
1,B1,13

# Target: AgBzz1-D1
# Assay: as above
# Outline: as §1
row,Binder,SPOT peptide array binding signal intensity
1,B1,23

# Target: AgBzz1-D2
# Assay: as above
# Outline: as §1
row,Binder,SPOT peptide array binding signal intensity
1,B1,258

# Target: AgCyk3
# Assay: as above
# Outline: as §1
row,Binder,SPOT peptide array binding signal intensity
1,B1,≤ 0

# Target: AgFus1
# Assay: as above
# Outline: as §1
row,Binder,SPOT peptide array binding signal intensity
1,B1,45

# Target: AgHof1
# Assay: as above
# Outline: as §1
row,Binder,SPOT peptide array binding signal intensity
1,B1,6

# Target: AgHse1
# Assay: as above
# Outline: as §1
row,Binder,SPOT peptide array binding signal intensity
1,B1,132

# Target: AgLsb1
# Assay: as above
# Outline: as §1
row,Binder,SPOT peptide array binding signal intensity
1,B1,0.5

# Target: AgLsb4
# Assay: as above
# Outline: as §1
row,Binder,SPOT peptide array binding signal intensity
1,B1,5

# Target: AgMyo5
# Assay: as above
# Outline: as §1
row,Binder,SPOT peptide array binding signal intensity
1,B1,≤ 0

# Target: AgNbp2
# Assay: as above
# Outline: as §1
row,Binder,SPOT peptide array binding signal intensity
1,B1,≤ 0

# Target: AgRvs167
# Assay: as above
# Outline: as §1
row,Binder,SPOT peptide array binding signal intensity
1,B1,3.17

# Target: AgSho1
# Assay: as above
# Outline: as §1
row,Binder,SPOT peptide array binding signal intensity
1,B1,1

# Target: AgSla1-D1-D2
# Assay: as above
# Outline: as §1
row,Binder,SPOT peptide array binding signal intensity
1,B1,≤ 0

# Target: AgSla1-D3
# Assay: as above
# Outline: as §1
row,Binder,SPOT peptide array binding signal intensity
1,B1,0.5

# Target: CaAbp1-D1
# Assay: as above
# Outline: as §1
row,Binder,SPOT peptide array binding signal intensity
1,B1,≤ 0

# Target: CaAbp1-D2
# Assay: as above
# Outline: as §1
row,Binder,SPOT peptide array binding signal intensity
1,B1,≤ 0

# Target: CaBbc1
# Assay: as above
# Outline: as §1
row,Binder,SPOT peptide array binding signal intensity
1,B1,6.75

# Target: CaBem1-D1
# Assay: as above
# Outline: as §1
row,Binder,SPOT peptide array binding signal intensity
1,B1,6

# Target: CaBzz1-D1
# Assay: as above
# Outline: as §1
row,Binder,SPOT peptide array binding signal intensity
1,B1,41

# Target: CaBzz1-D2
# Assay: as above
# Outline: as §1
row,Binder,SPOT peptide array binding signal intensity
1,B1,16.5

# Target: CaCyk3
# Assay: as above
# Outline: as §1
row,Binder,SPOT peptide array binding signal intensity
1,B1,6

# Target: CaFus1
# Assay: as above
# Outline: as §1
row,Binder,SPOT peptide array binding signal intensity
1,B1,141

# Target: CaHof1
# Assay: as above
# Outline: as §1
row,Binder,SPOT peptide array binding signal intensity
1,B1,≤ 0

# Target: CaHse1
# Assay: as above
# Outline: as §1
row,Binder,SPOT peptide array binding signal intensity
1,B1,3.5

# Target: CaLsb1
# Assay: as above
# Outline: as §1
row,Binder,SPOT peptide array binding signal intensity
1,B1,≤ 0

# Target: CaLsb4
# Assay: as above
# Outline: as §1
row,Binder,SPOT peptide array binding signal intensity
1,B1,18.5

# Target: CaMyo5
# Assay: as above
# Outline: as §1
row,Binder,SPOT peptide array binding signal intensity
1,B1,0.5

# Target: CaNbp2
# Assay: as above
# Outline: as §1
row,Binder,SPOT peptide array binding signal intensity
1,B1,113

# Target: CaRvs167
# Assay: as above
# Outline: as §1
row,Binder,SPOT peptide array binding signal intensity
1,B1,1.33

# Target: CaRvs167-3
# Assay: as above
# Outline: as §1
row,Binder,SPOT peptide array binding signal intensity
1,B1,115

# Target: CaSho1
# Assay: as above
# Outline: as §1
row,Binder,SPOT peptide array binding signal intensity
1,B1,94.5

# Target: CaSla1-D1-D2
# Assay: as above
# Outline: as §1
row,Binder,SPOT peptide array binding signal intensity
1,B1,≤ 0

# Target: CaSla1-D3
# Assay: as above
# Outline: as §1
row,Binder,SPOT peptide array binding signal intensity
1,B1,≤ 0

# Target: ScAbp1
# Assay: as above
# Outline: as §1
row,Binder,SPOT peptide array binding signal intensity
1,B1,4

# Target: ScBbc1
# Assay: as above
# Outline: as §1
row,Binder,SPOT peptide array binding signal intensity
1,B1,2

# Target: ScBem1-D1
# Assay: as above
# Outline: as §1
row,Binder,SPOT peptide array binding signal intensity
1,B1,≤ 0

# Target: ScBzz1-D1
# Assay: as above
# Outline: as §1
row,Binder,SPOT peptide array binding signal intensity
1,B1,6

# Target: ScBzz1-D2
# Assay: as above
# Outline: as §1
row,Binder,SPOT peptide array binding signal intensity
1,B1,8.5

# Target: ScCyk3
# Assay: as above
# Outline: as §1
row,Binder,SPOT peptide array binding signal intensity
1,B1,1.5

# Target: ScFus1
# Assay: as above
# Outline: as §1
row,Binder,SPOT peptide array binding signal intensity
1,B1,30

# Target: ScHof1
# Assay: as above
# Outline: as §1
row,Binder,SPOT peptide array binding signal intensity
1,B1,0.5

# Target: ScHse1
# Assay: as above
# Outline: as §1
row,Binder,SPOT peptide array binding signal intensity
1,B1,278

# Target: ScLsb1
# Assay: as above
# Outline: as §1
row,Binder,SPOT peptide array binding signal intensity
1,B1,≤ 0

# Target: ScLsb2
# Assay: as above
# Outline: as §1
row,Binder,SPOT peptide array binding signal intensity
1,B1,≤ 0

# Target: ScLsb3
# Assay: as above
# Outline: as §1
row,Binder,SPOT peptide array binding signal intensity
1,B1,79

# Target: ScLsb4
# Assay: as above
# Outline: as §1
row,Binder,SPOT peptide array binding signal intensity
1,B1,11

# Target: ScMyo3
# Assay: as above
# Outline: as §1
row,Binder,SPOT peptide array binding signal intensity
1,B1,≤ 0

# Target: ScMyo5
# Assay: as above
# Outline: as §1
row,Binder,SPOT peptide array binding signal intensity
1,B1,≤ 0

# Target: ScNbp2
# Assay: as above
# Outline: as §1
row,Binder,SPOT peptide array binding signal intensity
1,B1,35.5

# Target: ScPex13
# Assay: as above
# Outline: as §1
row,Binder,SPOT peptide array binding signal intensity
1,B1,22.8

# Target: ScRvs167
# Assay: as above
# Outline: as §1
row,Binder,SPOT peptide array binding signal intensity
1,B1,0.167

# Target: ScSho1
# Assay: as above
# Outline: as §1
row,Binder,SPOT peptide array binding signal intensity
1,B1,96.5

# Target: ScSla1-D1-D2
# Assay: as above
# Outline: as §1
row,Binder,SPOT peptide array binding signal intensity
1,B1,≤ 0

# Target: ScSla1-D3
# Assay: as above
# Outline: as §1
row,Binder,SPOT peptide array binding signal intensity
1,B1,2.5

# Target: SpAbp1-D1
# Assay: as above
# Outline: as §1
row,Binder,SPOT peptide array binding signal intensity
1,B1,≤ 0

# Target: SpBbc1
# Assay: as above
# Outline: as §1
row,Binder,SPOT peptide array binding signal intensity
1,B1,≤ 0

# Target: SpBzz1-D1
# Assay: as above
# Outline: as §1
row,Binder,SPOT peptide array binding signal intensity
1,B1,50
